TDP1 cell CPT – DT40-hTDP1 cell growth loss with CPT; chicken DT40 Tdp1-/-;hTDP1 cells + 20 nM CPT, ATP luminescence, 48 h; Potency, µM (top dose mostly 46.2 µM), actives largely listed as inhibitors; 420,000 tested, 12% active; further: nearly all actives have a fitted effect of over 55% in size
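Chicken DT40 Tdp1-/- cells complemented with human TDP1, 400 cells/well, exposed to compounds plus 20 nM camptothecin for at least 48 h at 37 C; viability read as ATP content by CellTiter-Glo luminescence.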
TDP1 cell noCPT – qHTS for Inhibitors of human tyrosyl-DNA phosphodiesterase 1 (TDP1): qHTS in cells in absence of CPT; DT40 Tdp1-/- hTDP1 cells, no CPT, ATP luminescence, 48 h; Potency, µM (highest dose often 46.2 µM), usual class: inhibitors; 420,000 tested, 15% active; AID 686978, 2013; further: nearly all actives have a fitted effect of over 55% in size
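Chicken DT40 Tdp1-/- cells complemented with human TDP1, screened without camptothecin (DMSO vehicle only), 400 cells/well. Compounds pin-transferred, cells incubated at 37 °C for at least 48 hr. Growth read as ATP-dependent luminescence (CellTiter-Glo, 30 min at RT).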
TGFb SMAD3 inh – TGF-b pathway inhibition. HepG2 CAGA-GFP TGF-b/SMAD3 reporter, GFP fluorescence, 18 h; TGF-beta stimulated, 500 pg/mL final. Potency, µM (series often up to 46.1 µM), actives largely listed as inhibitors. 410,000 tested, 1.2% active; further: nearly all actives have a fitted effect of over 65% in size
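Per well, imaged GFP fluorescence of HEPG2 CAGA-GFP cells gives the signal; cells get compound, then TGF-beta (500 pg/mL final), 18 h at 37 degrees C; %Activity versus -TGF-beta and +DMSO controls.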
IL-1B inflam inh – blocks inflammasome-driven IL-1 beta release; THP-1 LPS/ATP IL-1B secretion, AlphaLISA, 16 h; stronger effect = lower value; activity change, % at 57.5 µM; 360,000 tested, 4.7% active; in the data active means activity change below about -50%; inconclusive means mostly about -30% to -49%
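Secreted IL-1B measured by AlphaLISA bead assay after 16 h compound exposure of THP-1 cells; compounds (final up to 57.5 uM) added 1 h before LPS (250 ng/mL) and ATP (1.25 mM) stimulation; lower signal means less secretion.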
HepG2 viability – HepG2 cytotoxicity, counter-screen for TGF-b inhibitors. HepG2 CAGA-GFP viability, ATP luminescence, 18 h. Potency, µM (doses to about 46.1 µM), usual class: cytotoxic. 410,000 tested, 0.76% active. AID 588856
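HepG2 CAGA-GFP cells (1000/well, DMEM with 1% FBS) received compound, then TGF-beta at 500 pg/mL final, and were incubated 18 hours at 37 degrees C. Viability was read by CellTiter-Glo luminescence. Media-only wells were set as complete cell-killing and DMSO as no toxicity.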
ASM inhibitor – human S-ASM enzyme inhibition. placental ASM, HMU-PC fluorogenic substrate, 60 min. Potency, µM (titrated, usually from 57.5 µM), most hits filed as inhibitors. 340,000 tested, 0.006% active
Target sequence (P17405 47-631 limits assumed): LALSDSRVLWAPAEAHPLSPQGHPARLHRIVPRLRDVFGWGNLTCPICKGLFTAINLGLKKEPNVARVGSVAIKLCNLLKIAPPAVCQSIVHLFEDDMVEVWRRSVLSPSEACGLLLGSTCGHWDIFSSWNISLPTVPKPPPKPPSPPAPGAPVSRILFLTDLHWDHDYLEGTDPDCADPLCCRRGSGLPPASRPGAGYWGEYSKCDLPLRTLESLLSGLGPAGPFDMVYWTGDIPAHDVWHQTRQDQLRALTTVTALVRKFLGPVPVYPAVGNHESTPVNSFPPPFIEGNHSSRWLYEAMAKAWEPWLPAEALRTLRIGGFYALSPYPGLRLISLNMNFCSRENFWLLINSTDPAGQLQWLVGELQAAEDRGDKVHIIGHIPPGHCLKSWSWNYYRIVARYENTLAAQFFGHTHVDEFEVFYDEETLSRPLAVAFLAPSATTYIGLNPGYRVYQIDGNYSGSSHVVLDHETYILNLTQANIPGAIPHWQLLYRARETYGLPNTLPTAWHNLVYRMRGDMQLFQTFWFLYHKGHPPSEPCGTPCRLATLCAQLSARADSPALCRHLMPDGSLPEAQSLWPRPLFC
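Human placenta-derived ASM enzyme was preincubated with compound for 10 minutes at room temperature, then given fluorogenic substrate HMU-PC0 (9 uM final) for 60 minutes at 37 °C; a pH 10 stop preceded fluorescence reading at Ex 386/Em 447 nm.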
A number is an active result; – = inactive; ? = inconclusive; · = no result given. Most compounds without a hit are left out; they make up all but 19% or so of the library. Unless noted, the call rests on the fitted dose curve; in most records, active means well fitted curve in the direction sought with a large enough effect; inconclusive means small, poorly fitted or top-dose-only effect, or another doubt; inactive means no such curve, though single readings can be large; an effect the other way counts as inactive or inconclusive.

SMILES	TDP1 cell CPT	TDP1 cell noCPT	TGFb SMAD3 inh	IL-1B inflam inh	HepG2 viability	ASM inhibitor
Cc1ccc(-c2cc3ncc4c(n3n2)-c2cc(Cl)ccc2OC4)cc1	–	–	–	·	–	·
COc1cccc(CNC(=O)CN2C(=O)CCCc3ccccc32)c1OC	–	–	–	·	–	·
CCCC(=O)NC(c1ccc(OC)cc1)c1c(O)ccc2ccccc12 (stereo not given)	?	23µM	–	-58	–	–
Cc1cc(NC(=O)CN(c2cccc(C)c2C)S(=O)(=O)c2ccccc2)ccc1Br	18µM	16µM	?	·	–	·
Cc1cccc(CSC2=NCCN2C(=O)c2ccc(S(=O)(=O)N(C)C)cc2)c1	?	23.1µM	–	–	–	–
CCN(CC)C(=O)Cn1cc(S(=O)(=O)CC(=O)Nc2ccccc2F)c2ccccc21	–	–	–	–	–	·
CCOc1c(Br)cc(C2CC(=O)Nc3cc(OC)c(OC)cc32)cc1OC (stereo not given)	?	23µM	–	–	–	–
COc1ccc(OCC(=O)NCc2ccc3c(c2)CCN3C(=O)c2ccc(F)cc2)cc1	–	?	?	·	–	·
CCN(CC)S(=O)(=O)c1ccc2c(c1)N(CC(=O)NCCc1ccc(S(N)(=O)=O)cc1)C(=O)CO2	–	–	–	–	–	–
Cc1ccc(NC(=O)Cc2c(Cl)cccc2Cl)cc1S(=O)(=O)N(C)C	?	16.4µM	–	–	–	–
Cc1cc(C)cc(Nc2ccc([N+](=O)[O-])nc2[N+](=O)[O-])c1	–	–	–	–	–	–
CC(OC(=O)c1ccc(Cl)c([N+](=O)[O-])c1)C(=O)N1CCN(Cc2ccccc2)CC1 (stereo not given)	?	?	?	-96	–	–
Cc1cccc(Nc2ncnc(N)c2[N+](=O)[O-])n1	9.2µM	16µM	–	–	–	–
CCOC(=O)[C@H]1[C@H]2COc3ccc(Cl)cc3[C@@H]2N2C(=O)c3ccc(Cl)cc3NC(=O)[C@@]12C	?	18.4µM	–	–	–	–
CCCNC(=O)c1c2c(nc3ccccc13)C(=O)N(C1CCCCC1)C2	–	–	–	·	–	·
Cc1ccccc1-c1oc(C)c(C)[n+]1[O-]	–	–	–	–	–	–
CN(Cc1ccccc1)C(=O)c1[nH]cnc1C(=O)NCCCCCNC(=O)OC(C)(C)C	?	18µM	–	–	–	–
Cc1c(Cl)cccc1-n1nc(C)c2c(C(=O)NCc3ccccc3)cc(C3CC3)nc21	–	–	–	·	–	·
C=CCC1(CC=C)CCCN1C(=O)C1CCC(=O)N(CCc2ccccc2)C1 (stereo not given)	9.2µM	5.8µM	–	–	–	–
CN(C)C(=O)c1ccc2c(c1)N(CC(=O)NCc1ccccc1Cl)C(=O)C1CCCCN21 (stereo not given)	–	–	–	·	–	·
COC(=O)c1cc2ccccn2c2c(C(=O)OC)c(C(=O)OC)cc1-2	–	?	–	–	–	–
COc1cccc(CN2C(=O)c3ccccc3C2C(=O)NCCc2ccccc2)c1 (stereo not given)	?	–	–	·	–	·
COc1cc(OC)cc(-c2c(Sc3ccccc3)c3cc(-c4cnc(OC)nc4)ccc3n2C)c1	–	–	·	–	·	·
NC(Cc1ccc(Cl)cc1)c1csc(NC(=O)Nc2ccccc2-c2ccccc2)n1 (stereo not given)	13µM	12µM	?	?	–	·
Cc1ccc(S(=O)(=O)c2nnn3c2nc(NCCc2ccccc2)c2sccc23)cc1	16.4µM	?	–	·	–	·
CCOc1ccc(CC(=O)NCc2ccc3c(c2)CCN3C(=O)c2ccccc2)cc1OCC	16.4µM	?	–	·	–	·
O=c1[nH]cnc2c1ncn2-c1ccc(N(CCO)CCO)cc1	–	–	–	–	–	–

Screening data from PubChem BioAssay.
